# According to PubChem BioAssay:
# “And” between values parts separate entries of the source, which are not always exact repeats. Equal values may be shown once. The source made the active and inactive calls.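 How the source made its calls, unless noted: active means thallium flux through the channel raised or lowered by more than 3 SD from vehicle-only wells, actives on both sides; inactive means the rest.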
# Tests used:
# [1] = liver-stage malaria parasite growth inhibition, primary screen, cell-based, HepG2, luciferase luminescence, HepG2 viability (AID 624349; in the data active means parasite load remaining mostly below about 12%, no sharp cut-off; inactive means mostly above about 10%;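 further: 100% = mean of DMSO negative control wells on the same plate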); conditions: P. berghei liver stage in HepG2, luciferase luminescence, concentration not given here; parasite load remaining: stronger effect = lower value; viability: measured here: HepG2 viability without parasites
# [2] = Cy5 fluorescence interference with SSB-bound oligo, artefact control for HCV NS3 helicase inhibitor project, biochemical, NIH Clinical Collection, E. coli SSB (AID 743268; call rule not given here)
# [3] = system: Hepatitis C virus NS3 helicase; assay: HCV NS3 helicase inhibitors, primary screen, biochemical, fluorescence polarization, NIH Clinical Collection (AID 743270; call rule not given here); conditions: NS3 helicase binding to Cy5-dT15 DNA, stronger effect = higher value, concentration not given here
# [4] = biological target: Single-stranded DNA-binding protein (Escherichia coli (strain K12)) (UniProt P0AGE0); assay: E. coli SSB displacement from DNA, counter-screen for HCV NS3 helicase inhibitor project, biochemical, fluorescence polarization, NIH Clinical Collection (AID 743271; in the data active means inhibition above about 28%); conditions: stronger effect = higher value, concentration not given here
# [5] = fluorescence interference in NS3h assay format, artefact control for HCV NS3 helicase inhibitor project, biochemical, NIH Clinical Collection (AID 743272; call rule not given here;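 further: HCV NS3 helicase with a Cy5 labelled single stranded DNA probe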); conditions: fluorescence interference counterscreen, stronger effect = lower value
# [6] = biological target: 6-phosphogluconate dehydrogenase, decarboxylating (Homo sapiens) (UniProt P52209); assay: 6PGD enzyme inhibitors, primary screen, biochemical, human, recombinant enzyme, NADPH absorbance (AID 1159550;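 active means at least 20% inhibition of 6-phosphogluconate dehydrogenase activity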); conditions: recombinant 6PGD, NADPH absorbance 341 nm; at 10 µM; stronger effect = higher value
# [7] = modulation of C. elegans fzo-1 (AID 1259413; call rule not given here;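 further: fzo-1 mutant C. elegans worms in liquid wells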); conditions: C. elegans fzo-1 modulator screen, mean read-out; stronger effect = higher value
# [8] = sensitizers of A549 cells to miR-34 induction, primary screen, imaging, A549 dox-inducible miR-34, nuclei and caspase counts (AID 1347080;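 active means compounds whose cell count with miR-34 switched on is under 0.7 times the count with it off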); conditions: A549 miR-34 inducible, Hoechst nuclei count, 48 h
# [9] = survival rescue of mitochondrial mutant cells in low glucose, primary screen, MELAS cybrids, Rieske KO mouse fibroblasts, CellTiter-Glo (AID 1508586;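 active means mean z-score across replicates of 1.96 or higher in either the MELAS or the Rieske mutant cell line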;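 further: z relative to plate mean and SD of compound and empty wells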)
# [10] = biological target: NAD(+) hydrolase SARM1 (Homo sapiens) (UniProt Q6SZW1); assay: SARM1 TIR NADase inhibitors, cell lysate, NAD-Glo luminescence (AID 1508614;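 active means compound whose remaining NAD level is above about 45 nM, limit read from the data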); conditions: SAM-TIR HEK293T lysate NADase, at 1 µM, stronger effect = higher value
# [11] = biological target: Mitogen-activated protein kinase 7 (Homo sapiens) (UniProt Q13164); assay: ERK5 transactivation activators in reporter cells, primary screen, cell-based, HTS (AID 1508626;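 active means luciferase signal above three times the same-plate solvent-only control wells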;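 further: luciferase driven by Gal4-ERK5 fusion binding five Gal4 sites before minimal TATA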); conditions: HeLa Gal4-ERK5 transactivation, 18 h, at 5 µM, stronger effect = higher value
# [12] = viability rescue of complex I mutant cybrids, primary screen, cell-based, galactose medium, ATP luminescence (AID 1645843;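 active means z-score of at least 1.8 in each of two replicates, scored against plate mean and spread of sample wells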;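 further: positive z means more ATP and so rescue of galactose-driven cybrid death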); conditions: complex I mutant cybrid cells, 72 h, stronger effect = higher value
# [13] = differential killing of epithelial or mesenchymal cells, primary screen, imaging, PC-3E GFP, TEM4-18 mCherry, co-culture (AID 1345086;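 active means compounds killing one labelled cell type while sparing the other, by normalised counts and ratio limits, not self-fluorescent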;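 on all read-outs here: cells exposed to compound for 72 h before imaging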;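 on red/green cell ratio (normalised): normalised mesenchymal count divided by normalised epithelial count so high means epithelial killing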); conditions: imaging cell counts, at 1 µM; for red/green cell ratio (normalised): actives lie on both sides, counts scaled to control wells, 1 = unselective
# [14] = system: F380Y; assay: modulators of BK channel variants, profiling panel, selectivity assay, cell-based, U2OS BacMam, thallium flux, beta subunits (AID 1259406); conditions: at 30 µM;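 further: initial slope of Thallos dye fluorescence rise after thallium is added; log ratio against the mean of 0.3% DMSO vehicle wells on the same plate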
# [15] = system: F380Y/beta2Delta; assay: as above; conditions: at 30 µM
# [16] = biological target: Calcium-activated potassium channel subunit alpha-1 (Homo sapiens) + Leucine-rich repeat-containing protein 26 (Homo sapiens) (UniProt Q12791+Q2I0M4); assay: as above; conditions: F380Y/Slo1WT/gamma1, at 30 µM
# [17] = system: R275C; assay: as above; conditions: at 30 µM
# [18] = system: R275C/beta1; assay: as above; conditions: at 30 µM
# [19] = system: R275C/beta2Delta; assay: as above; conditions: at 30 µM
# [20] = stronger effect = lower value, cell number ratio, induced over uninduced
# [21] = measured here: relative caspase fold change +Dox/-Dox
# [22] = measured here: total cells with miR-34 induction, stronger effect = lower value
# [23] = measured here: total cells without miR-34 induction
# [24] = MELAS cybrid survival, CellTiter-Glo 48 h, stronger effect = higher value
# [25] = Rieske KO mouse fibroblast survival, CellTiter-Glo 72 h
# [26] = measured here: epithelial PC-3E GFP cell survival
# [27] = measured here: mesenchymal TEM4-18 mCherry cell survival
# Chain of 6-phosphogluconate dehydrogenase, decarboxylating (Homo sapiens) (P52209 whole entry, looked up): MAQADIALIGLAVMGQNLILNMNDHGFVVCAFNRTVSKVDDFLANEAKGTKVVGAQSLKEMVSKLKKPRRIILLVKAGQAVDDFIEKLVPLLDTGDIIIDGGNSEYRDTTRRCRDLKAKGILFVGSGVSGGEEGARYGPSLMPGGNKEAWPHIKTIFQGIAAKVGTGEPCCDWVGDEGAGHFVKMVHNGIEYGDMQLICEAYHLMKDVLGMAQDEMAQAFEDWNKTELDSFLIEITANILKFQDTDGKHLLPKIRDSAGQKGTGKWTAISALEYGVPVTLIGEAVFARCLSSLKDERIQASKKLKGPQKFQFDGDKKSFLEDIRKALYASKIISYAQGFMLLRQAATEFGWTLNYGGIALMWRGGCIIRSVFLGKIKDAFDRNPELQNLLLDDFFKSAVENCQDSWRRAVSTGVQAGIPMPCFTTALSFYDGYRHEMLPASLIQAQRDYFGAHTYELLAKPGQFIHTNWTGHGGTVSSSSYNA
# Chain of Mitogen-activated protein kinase 7 (Homo sapiens) (Q13164 whole entry, looked up, the tested form may be a part): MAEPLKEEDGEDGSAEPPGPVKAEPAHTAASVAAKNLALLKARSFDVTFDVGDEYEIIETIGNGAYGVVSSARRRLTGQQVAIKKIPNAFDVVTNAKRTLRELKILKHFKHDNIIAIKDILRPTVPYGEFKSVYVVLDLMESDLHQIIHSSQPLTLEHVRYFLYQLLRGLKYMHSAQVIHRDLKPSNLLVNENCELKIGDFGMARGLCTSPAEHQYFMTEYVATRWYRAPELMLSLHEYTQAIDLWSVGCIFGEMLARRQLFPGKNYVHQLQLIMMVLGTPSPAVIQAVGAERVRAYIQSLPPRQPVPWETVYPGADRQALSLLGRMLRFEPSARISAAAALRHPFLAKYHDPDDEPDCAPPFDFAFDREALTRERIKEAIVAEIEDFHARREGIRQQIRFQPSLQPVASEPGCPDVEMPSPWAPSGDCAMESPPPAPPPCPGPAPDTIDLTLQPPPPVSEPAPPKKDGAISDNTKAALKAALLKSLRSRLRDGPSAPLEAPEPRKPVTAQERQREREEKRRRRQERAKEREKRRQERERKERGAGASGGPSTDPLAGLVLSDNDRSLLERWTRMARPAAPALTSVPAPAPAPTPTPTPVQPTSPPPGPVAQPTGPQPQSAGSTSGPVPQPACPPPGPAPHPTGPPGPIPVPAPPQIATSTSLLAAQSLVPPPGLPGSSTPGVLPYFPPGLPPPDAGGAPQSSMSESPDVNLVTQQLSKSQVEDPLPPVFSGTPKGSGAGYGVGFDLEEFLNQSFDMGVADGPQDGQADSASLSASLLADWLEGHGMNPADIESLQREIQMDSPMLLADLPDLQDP
# Chain of Calcium-activated potassium channel subunit alpha-1 (Homo sapiens) + Leucine-rich repeat-containing protein 26 (Homo sapiens) (Q2I0M4 whole entry, looked up, one chain of several): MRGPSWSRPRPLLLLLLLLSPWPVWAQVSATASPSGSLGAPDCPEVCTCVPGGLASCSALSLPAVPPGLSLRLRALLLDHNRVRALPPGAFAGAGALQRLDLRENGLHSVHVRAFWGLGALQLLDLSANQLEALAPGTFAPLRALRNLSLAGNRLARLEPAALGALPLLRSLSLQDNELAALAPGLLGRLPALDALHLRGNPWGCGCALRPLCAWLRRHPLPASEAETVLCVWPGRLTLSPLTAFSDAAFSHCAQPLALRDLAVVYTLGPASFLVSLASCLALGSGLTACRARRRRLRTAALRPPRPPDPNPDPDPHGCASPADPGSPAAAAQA
# Chain of NAD(+) hydrolase SARM1 (Homo sapiens) (Q6SZW1 whole entry, looked up, the tested form may be a part): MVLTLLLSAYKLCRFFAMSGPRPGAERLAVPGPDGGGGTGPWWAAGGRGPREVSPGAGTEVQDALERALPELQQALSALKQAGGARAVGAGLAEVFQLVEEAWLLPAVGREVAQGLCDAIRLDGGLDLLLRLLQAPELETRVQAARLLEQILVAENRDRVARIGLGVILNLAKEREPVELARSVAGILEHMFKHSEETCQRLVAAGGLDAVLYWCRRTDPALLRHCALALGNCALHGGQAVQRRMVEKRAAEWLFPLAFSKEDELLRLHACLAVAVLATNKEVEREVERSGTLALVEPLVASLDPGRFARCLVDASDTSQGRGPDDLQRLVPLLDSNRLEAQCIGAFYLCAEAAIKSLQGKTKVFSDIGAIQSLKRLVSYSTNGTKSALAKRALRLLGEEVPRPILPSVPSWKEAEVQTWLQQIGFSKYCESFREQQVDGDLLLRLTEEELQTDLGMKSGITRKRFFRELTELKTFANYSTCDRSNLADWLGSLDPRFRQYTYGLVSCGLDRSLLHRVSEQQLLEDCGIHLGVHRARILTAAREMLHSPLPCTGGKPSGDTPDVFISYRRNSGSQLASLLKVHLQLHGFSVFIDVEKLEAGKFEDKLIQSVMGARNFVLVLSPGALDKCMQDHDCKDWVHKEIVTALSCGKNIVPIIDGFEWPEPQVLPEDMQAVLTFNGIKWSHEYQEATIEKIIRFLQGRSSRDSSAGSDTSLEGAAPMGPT
smiles,measurement,setting,value
CC[C@H](C)C(=O)O[C@H]1CCC=C2C=C[C@H](C)[C@H](CC[C@@H]3C[C@@H](O)CC(=O)O3)[C@H]21,parasite load remaining,[1],95.7% (inactive) and 85.1% (inactive)
same,viability,[1],67.9% and 134%
same,fluorescence ratio,[2],0.91 (inactive)
same,inhibition,[3],0.66% (inactive)
same,inhibition,[4],1.97% (inactive)
same,fluorescence ratio,[5],0.89 (inactive)
same,inhibition,[6],-1.06% (inactive)
same,mean signal,[7],242 (inactive)
same,fold change,[8]; [20],0.923 (inactive) and 1.16 (inactive) and 1.1 (inactive)
same,fold change,[8]; [21],1.44 and 0.292 and 0.944
same,cell count,[8]; [22],2090 and 1930 and 4610
same,cell count,[8]; [23],2270 and 1660 and 4180
same,z-score,[9]; [24],0.801 (inactive) and -1.19 (inactive)
same,z-score,[9]; [25],0.000262 and -0.468
same,remaining NAD,[10],10 nM (inactive)
same,luciferase signal,[11],24 AU (inactive)
same,z-score,[12],-0.615 (inactive) and -0.575 (inactive) and 0.1 (inactive)
CC(=O)NC(C(=O)O)C(C)(C)SN=O (stereo unspecified),inhibition,[6],3.72% (inactive)
same,red/green cell ratio (normalised),[13],1.02 (inactive)
same,normalised cell number,[13]; [26],1.04
same,normalised cell number,[13]; [27],1.06
Cc1cc(=O)oc2cc(O)cc(O)c12,inhibition,[6],3.6% (inactive)
same,red/green cell ratio (normalised),[13],0.8 (inactive)
same,normalised cell number,[13]; [26],1.18
same,normalised cell number,[13]; [27],0.94
CN1CCN(CC/C=C2/c3ccccc3Sc3ccc(S(=O)(=O)N(C)C)cc32)CC1,inhibition,[6],2.11% (inactive)
same,mean signal,[7],215 (inactive)
same,remaining NAD,[10],10 nM (inactive)
same,luciferase signal,[11],108 AU (inactive)
C[C@]12CC[C@@H]3c4ccc(O)cc4CC[C@H]3[C@@H]1CC[C@@H]2O,fluorescence ratio,[2],1 (inactive)
same,inhibition,[3],2.77% (inactive)
same,inhibition,[4],-0.87% (inactive)
same,fluorescence ratio,[5],0.97 (inactive)
same,inhibition,[6],-7.69% (inactive)
same,z-score,[9]; [24],1.01 (inactive) and 0.292 (inactive)
same,z-score,[9]; [25],-0.193 and 1.1
same,remaining NAD,[10],10 nM (inactive)
same,luciferase signal,[11],184 AU (inactive)
same,z-score,[12],0.115 (inactive) and -0.055 (inactive)
same,log fold change Tl+ flux,[14],0.0249 (inactive)
same,log fold change Tl+ flux,[15],-0.0581 (inactive)
same,log fold change Tl+ flux,[16],0.072 (inactive)
same,log fold change Tl+ flux,[17],0.021 (inactive)
same,log fold change Tl+ flux,[18],0.0222 (inactive)
same,log fold change Tl+ flux,[19],-0.0294 (inactive)
COc1cccc(-c2cc(=O)c3cc(OC)ccc3o2)c1,inhibition,[6],-1.86% (inactive)
same,red/green cell ratio (normalised),[13],1.05 (inactive)
same,normalised cell number,[13]; [26],0.89
same,normalised cell number,[13]; [27],0.94
CC1(C)S[C@@H]2[C@H](NC(=O)[C@H](N)c3ccc(O)cc3)C(=O)N2[C@H]1C(=O)O,parasite load remaining,[1],78% (inactive) and 120% (inactive) and 88.8% (inactive)
same,viability,[1],117% and 121% and 76%
same,fluorescence ratio,[2],1.01 (inactive)
same,inhibition,[3],-4.09% (inactive)
same,inhibition,[4],7.91% (inactive)
same,fluorescence ratio,[5],1 (inactive)
same,inhibition,[6],8.62% (inactive)
same,mean signal,[7],239 (inactive)
same,fold change,[8]; [20],0.943 (inactive) and 0.821 (inactive)
same,fold change,[8]; [21],1.29 and 1.62
same,cell count,[8]; [22],10300 and 8970
same,cell count,[8]; [23],10900
same,z-score,[9]; [24],0.664 (inactive)
same,z-score,[9]; [25],0.115
same,remaining NAD,[10],10 nM (inactive)
same,luciferase signal,[11],56 AU (inactive)
same,z-score,[12],0.84 (inactive)
same,log fold change Tl+ flux,[14],-0.0516 (inactive)
same,log fold change Tl+ flux,[15],-0.0816 (active)
same,log fold change Tl+ flux,[16],0.0259 (inactive)
same,log fold change Tl+ flux,[17],0.00882 (inactive)
same,log fold change Tl+ flux,[18],0.0045 (inactive)
same,log fold change Tl+ flux,[19],-0.0233 (inactive)
CN(C)CCC(c1ccc(Cl)cc1)c1ccccn1 (stereo unspecified),fluorescence ratio,[2],1.05 (inactive)
same,inhibition,[3],-1.98% (inactive)
same,inhibition,[4],-3.95% (inactive)
same,fluorescence ratio,[5],1.02 (inactive)
same,inhibition,[6],14.7% (inactive)
same,mean signal,[7],225 (inactive)
same,red/green cell ratio (normalised),[13],1.02 (inactive)
same,normalised cell number,[13]; [26],0.91
same,normalised cell number,[13]; [27],0.93
same,z-score,[9]; [24],-0.0722 (inactive) and 0.91 (inactive) and 0.217 (inactive)
same,z-score,[9]; [25],0.675 and 0.216 and -0.121
same,remaining NAD,[10],10 nM (inactive)
same,log fold change Tl+ flux,[14],0.0819 (inactive)
same,log fold change Tl+ flux,[15],0.0184 (inactive)
same,log fold change Tl+ flux,[16],-0.0284 (inactive)
same,log fold change Tl+ flux,[17],-0.059 (inactive)
same,log fold change Tl+ flux,[18],0.0906 (active)
same,log fold change Tl+ flux,[19],0.0118 (inactive)
CC(=O)N=c1sc(S(N)(=O)=O)nn1C,fluorescence ratio,[2],1.01 (inactive)
same,inhibition,[3],-0.45% (inactive)
same,inhibition,[4],-3.53% (inactive)
same,fluorescence ratio,[5],1.03 (inactive)
same,inhibition,[6],18.8% (inactive)
same,mean signal,[7],273 (inactive)
same,red/green cell ratio (normalised),[13],1.22 (inactive)
same,normalised cell number,[13]; [26],0.92
same,normalised cell number,[13]; [27],1.12
same,z-score,[9]; [24],-0.23 (inactive) and 0.0575 (inactive)
same,z-score,[9]; [25],-0.175 and -0.724
same,remaining NAD,[10],10 nM (inactive)
same,luciferase signal,[11],80 AU (inactive)
same,z-score,[12],0.7 (inactive)
same,log fold change Tl+ flux,[14],0.00591 (inactive)
same,log fold change Tl+ flux,[15],0.00714 (inactive)
same,log fold change Tl+ flux,[16],-0.0355 (inactive)
same,log fold change Tl+ flux,[17],0.00598 (inactive)
same,log fold change Tl+ flux,[18],-0.028 (inactive)
same,log fold change Tl+ flux,[19],-0.0276 (inactive)
C=CC1=C(C(=O)O)N2C(=O)[C@@H](NC(=O)/C(=N\O)c3csc(N)n3)[C@H]2SC1 (stereo in doubt),parasite load remaining,[1],166% (inactive) and 48.1% (inactive)
same,viability,[1],87.7% and 99.2%
same,inhibition,[6],-2.05% (inactive)
same,mean signal,[7],293 (inactive)
same,red/green cell ratio (normalised),[13],1.17 (inactive)
same,normalised cell number,[13]; [26],0.89
same,normalised cell number,[13]; [27],1.04
same,fold change,[8]; [20],0.92 (inactive)
same,fold change,[8]; [21],4.11
same,cell count,[8]; [22],12500
same,cell count,[8]; [23],13600
same,z-score,[9]; [24],-0.152 (inactive)
same,z-score,[9]; [25],-0.423
same,remaining NAD,[10],10 nM (inactive)
same,luciferase signal,[11],264 AU (inactive)
CCCCC(=O)O[C@H]1CC[C@H]2[C@@H]3CCc4cc(O)ccc4[C@H]3CC[C@]12C,parasite load remaining,[1],36.5% (inactive)
same,viability,[1],98.1%
same,fluorescence ratio,[2],1.02 (inactive)
same,inhibition,[3],3.18% (inactive)
same,inhibition,[4],4.1% (inactive)
same,fluorescence ratio,[5],0.91 (inactive)
same,inhibition,[6],6.29% (inactive)
same,fold change,[8]; [20],1 (inactive)
same,fold change,[8]; [21],2.83
same,cell count,[8]; [22],6120
same,cell count,[8]; [23],6090
same,z-score,[9]; [24],-1.02 (inactive)
same,z-score,[9]; [25],-0.171
same,remaining NAD,[10],10 nM (inactive)
same,luciferase signal,[11],84 AU (inactive)
same,z-score,[12],-1.51 (inactive)
same,log fold change Tl+ flux,[14],0.0324 (inactive)
same,log fold change Tl+ flux,[15],0.0462 (inactive)
same,log fold change Tl+ flux,[16],0.00253 (inactive)
same,log fold change Tl+ flux,[17],0.0329 (inactive)
same,log fold change Tl+ flux,[18],0.0221 (inactive)
same,log fold change Tl+ flux,[19],-0.00327 (inactive)
O=C1CC(c2ccccc2)Oc2ccccc21 (stereo unspecified),inhibition,[6],1.48% (inactive)
same,red/green cell ratio (normalised),[13],0.93 (inactive)
same,normalised cell number,[13]; [26],1.14
same,normalised cell number,[13]; [27],1.06
